# Test results: PubChem BioAssay
# For part of these data: Potency and affinity values are given separately. Calls of active or inactive are those of the source.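 How the source made its calls, unless noted: active means calcium signal rise above buffer-control mean plus 5 SD in both duplicates, and also a hit in the primary screen; inactive means the rest.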
# Legend:
# [1] = test system: TRPC4 beta (transient receptor potential cation channel C4), mouse; test: TRPC4 cation channel opening, retest – cell-based, Fluo4 calcium, HEK293 TRPC4beta/mu-opioid, duplicates, 10 µM, confirmation (AID 2426;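 active means fluorescence ratio normalized to control raised more than 50% in primary screen plus both repeat runs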); settings: Fluo4 calcium fluorescence, at 10 µM; active compounds read high
# [2] = test system: transient receptor potential cation channel C4 beta (TRPC4), mouse; test: TRPC4 cation channel opening, second retest – cell-based, second round, Fluo4, HEK293 TRPC4beta/mu-opioid, 1 µM, confirmation (AID 2461;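 active means primary screen active and over 50% activation in each of two duplicate runs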); settings: Fluo4 calcium fluorescence, at 1 µM; active compounds read high
# [3] = test system: TRPC4 (transient receptor potential cation channel C4 beta), mouse; test: potentiation of DAMGO EC20 TRPC4 response – cell-based, second round, Fluo-4, HEK293 TRPC4beta/mu-opioid, 1 µM, confirmation (AID 2554;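 active means primary screen hit whose fluorescence ratio, in both repeats, exceeds the weak agonist control mean by 3 SD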); settings: DAMGO EC20, Fluo-4 calcium flux, at 1 µM; active compounds read high
# [4] = test system: TRPC4 beta (transient receptor potential cation channel C4), mouse; test: potentiation of DAMGO EC20 TRPC4 response – cell-based, Fluo-4, HEK293 TRPC4beta/mu-opioid, confirmation (AID 2555;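 active means primary screen hit whose calcium fluorescence ratio, in both repeats, exceeds the weak agonist control mean by 3 SD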); settings: DAMGO EC20, Fluo-4 calcium flux, at 10 µM; active compounds read high
# [5] = biological target: Short transient receptor potential channel 4 (Mus musculus) (UniProt Q9QUQ5); test: blockers of DAMGO-evoked TRPC4 calcium flux – cell-based, Fluo4, HEK293 TRPC4beta/mu-opioid, confirmation (AID 2636;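 active means calcium signal cut by more than 3 SD below the full-agonist control yet still positive, in both repeats and the earlier primary screen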); settings: at 10 µM; active compounds read high
# Chain of Short transient receptor potential channel 4 (Mus musculus) (Q9QUQ5 whole entry, looked up): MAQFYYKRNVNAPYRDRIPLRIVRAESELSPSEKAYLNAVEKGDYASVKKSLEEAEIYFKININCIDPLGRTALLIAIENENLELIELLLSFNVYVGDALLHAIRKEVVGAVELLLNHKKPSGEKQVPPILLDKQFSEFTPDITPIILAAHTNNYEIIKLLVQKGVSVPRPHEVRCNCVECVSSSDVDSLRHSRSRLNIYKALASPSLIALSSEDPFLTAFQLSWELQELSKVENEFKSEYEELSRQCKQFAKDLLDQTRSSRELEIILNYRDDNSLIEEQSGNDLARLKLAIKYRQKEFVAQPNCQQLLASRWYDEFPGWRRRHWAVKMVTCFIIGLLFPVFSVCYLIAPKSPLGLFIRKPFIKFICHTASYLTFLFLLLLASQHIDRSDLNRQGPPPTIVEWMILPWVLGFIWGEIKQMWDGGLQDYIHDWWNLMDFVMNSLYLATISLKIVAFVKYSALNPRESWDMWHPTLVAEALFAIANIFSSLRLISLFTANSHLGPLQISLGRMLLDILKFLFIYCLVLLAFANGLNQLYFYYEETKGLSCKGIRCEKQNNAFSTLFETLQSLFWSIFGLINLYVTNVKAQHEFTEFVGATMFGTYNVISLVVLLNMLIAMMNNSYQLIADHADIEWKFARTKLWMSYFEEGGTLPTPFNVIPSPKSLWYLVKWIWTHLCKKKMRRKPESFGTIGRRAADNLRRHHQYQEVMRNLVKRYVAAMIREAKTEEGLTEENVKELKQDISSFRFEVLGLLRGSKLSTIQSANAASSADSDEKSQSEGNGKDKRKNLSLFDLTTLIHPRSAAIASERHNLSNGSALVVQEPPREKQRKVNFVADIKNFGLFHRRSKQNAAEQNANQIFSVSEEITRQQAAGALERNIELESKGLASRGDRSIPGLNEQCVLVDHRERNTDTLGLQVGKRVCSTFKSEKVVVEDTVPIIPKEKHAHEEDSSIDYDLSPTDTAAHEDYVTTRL
# [6] = biological target: Short transient receptor potential channel 4 (Mus musculus) (UniProt Q9QUQ5); test: blockers of DAMGO-evoked TRPC4 calcium flux – cell-based, second round, Fluo4, HEK293 TRPC4beta/mu-opioid, 1 µM, confirmation (AID 2637;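 active means calcium signal ratio cut to more than 3 SD under the fully stimulated control mean yet still positive, in both repeats and the primary screen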;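 on inhibition: percent of integrated ratio relative to wells lacking test compound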); settings: at 1 µM; active compounds read high
# [7] = biological target: Short transient receptor potential channel 4 (Mus musculus) (UniProt Q9QUQ5); test: calcium entry via TRPC4 opening agents – cell-based, HEK293 TRPC4/mu-opioid, Fluo-4 calcium, dose response (AID 434937;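 active means primary screen activator hit with a dose response curve and TRPC4 channel activation at any tested dose; inactive means no activation, no dose response, or not a primary hit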)
# [8] = biological target: Short transient receptor potential channel 4 (Mus musculus) (UniProt Q9QUQ5); test: potentiation of DAMGO-evoked TRPC4 calcium signal – cell-based, HEK293 TRPC4/mu-opioid, Fluo-4 calcium, EC20 DAMGO, dose response (AID 434941;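 active means earlier screen potentiator hit that boosts the TRPC4 ion channel at some dose, with a dose response; inactive means no potentiation, no dose response, or not a prior hit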;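 further: calcium entry triggered by an EC20 dose of DAMGO at the co-expressed mu-opioid receptor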)
# [9] = biological target: Short transient receptor potential channel 6 (Mus musculus) (UniProt Q61143); test: TRPC6 blockade by TRPC4 inhibitor hits – cell-based, HEK293, membrane potential dye, duplicate, selectivity assay for TRPC4 inhibitor project, confirmation (AID 434948;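 active means active in primary screen and both duplicates, each dropping signal beyond three positive-control SD with fluorescence still positive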); settings: HEK293 TRPC6, membrane potential dye fluorescence, at 10 µM, stimulated with maximal-effect acetylcholine; active compounds read high
# Chain of Short transient receptor potential channel 6 (Mus musculus) (Q61143 whole entry, looked up): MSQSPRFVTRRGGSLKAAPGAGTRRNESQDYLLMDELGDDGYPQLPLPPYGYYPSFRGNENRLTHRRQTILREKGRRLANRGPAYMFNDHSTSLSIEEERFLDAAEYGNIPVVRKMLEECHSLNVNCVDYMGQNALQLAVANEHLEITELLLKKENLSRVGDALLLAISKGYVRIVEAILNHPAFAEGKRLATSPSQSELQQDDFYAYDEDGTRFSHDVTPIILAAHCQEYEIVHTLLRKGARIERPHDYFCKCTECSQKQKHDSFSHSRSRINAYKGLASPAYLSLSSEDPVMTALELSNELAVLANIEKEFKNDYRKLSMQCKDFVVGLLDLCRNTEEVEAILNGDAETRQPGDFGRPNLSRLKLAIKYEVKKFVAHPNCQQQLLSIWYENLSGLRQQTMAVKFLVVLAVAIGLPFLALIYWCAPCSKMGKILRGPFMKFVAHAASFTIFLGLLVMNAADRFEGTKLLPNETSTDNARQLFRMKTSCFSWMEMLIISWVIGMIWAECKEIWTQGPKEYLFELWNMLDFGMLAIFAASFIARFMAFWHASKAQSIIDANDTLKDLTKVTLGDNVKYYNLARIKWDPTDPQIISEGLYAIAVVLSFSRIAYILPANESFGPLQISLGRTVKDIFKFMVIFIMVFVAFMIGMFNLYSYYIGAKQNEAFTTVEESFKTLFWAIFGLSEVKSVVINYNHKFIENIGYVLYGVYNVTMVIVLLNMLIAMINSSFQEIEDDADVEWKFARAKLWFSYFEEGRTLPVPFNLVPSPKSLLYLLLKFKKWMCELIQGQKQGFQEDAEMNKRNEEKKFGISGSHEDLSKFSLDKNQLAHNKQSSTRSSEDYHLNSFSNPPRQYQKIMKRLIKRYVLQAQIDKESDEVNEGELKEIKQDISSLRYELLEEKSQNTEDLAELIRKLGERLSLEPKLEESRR
# [10] = biological target: Short transient receptor potential channel 6 (Mus musculus) (UniProt Q61143); test: TRPC6 opening by TRPC4 activator hits – cell-based, HEK293, membrane potential dye, duplicate, selectivity assay for TRPC4 activator project, confirmation (AID 434950;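 active means membrane potential signal rise above negative control mean plus 3 SD in both duplicates, also active in the earlier TRPC4 screen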); settings: HEK293 TRPC6, membrane potential fluorescence, at 10 µM; activation: active compounds read high; outcome: activation
# [11] = biological target: Short transient receptor potential channel 6 (Mus musculus) (UniProt Q61143); test: positive modulators of mouse TRPC6 channel – HEK293 cells, membrane potential dye, duplicate, selectivity assay for TRPC4 potentiator project, confirmation (AID 434952;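 active means compound raising the membrane signal above positive-control mean plus 3 SD in both repeats, and a primary screen hit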); settings: HEK293 TRPC6, membrane potential dye fluorescence, at 10 µM, maximal acetylcholine added after compound; active compounds read high
# [12] = biological target: Short transient receptor potential channel 4 (Mus musculus) (UniProt Q9QUQ5); test: calcium flux activators in TRPC4/5HT1a cells, counter-screen for TRPC4 activator project, cell-based, second counter screen, HEK293 TRPC4/5HT1a, Fluo-4 (AID 434977); settings: Fluo-4 calcium flux, at 10 µM; active compounds read high
# [13] = serotonin-gated TRPC4 signal block – cell-based, second counter screen, HEK293 TRPC4/5HT1a, Fluo-4, counter-screen for TRPC4 inhibitor project, confirmation (AID 434978;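 active means primary screen active whose calcium signal fell more than 3 SD beyond the full-serotonin control mean in both duplicate plates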;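 on outcome: serotonin given first at submaximal then at maximal dose after compound preincubation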); settings: Fluo-4 calcium flux, at 10 µM, serotonin added to trigger calcium flux; active compounds read high
# [14] = test system: TRPC4 (mouse), co-expressed with 5HT1a in HEK293; test: enhancement of serotonin-evoked TRPC4 response – cell-based, second counter screen, HEK293 TRPC4/5HT1a, Fluo-4, counter-screen for TRPC4 potentiator project, confirmation (AID 434979;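 active means signal rise over 3 SD above mean of control wells given weak agonist, in both repeats and first screen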); settings: Fluo-4 calcium flux, at 10 µM, serotonin added at its EC20 dose; active compounds read high
# [15] = nonspecific calcium rise without TRPC4 – cell-based, HEK293 mu-opioid receptor line, counter-screen for TRPC4 activator project, confirmation (AID 449723;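 active means hit in primary screen, with calcium signal over 5 SD above buffer well mean in both duplicates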;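 further: counter screen cells carry the mu-opioid receptor alone and lack TRPC4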); settings: HEK293 mu-opioid cells, Fluo-4 calcium fluorescence, at 10 µM; active compounds read high
# [16] = nonspecific potentiation of DAMGO calcium response – cell-based, HEK293 mu-opioid receptor line, counter-screen for TRPC4 allosteric potentiator project, confirmation (AID 449724;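 active means calcium signal rise more than 3 SD above the low-dose agonist control mean, in both duplicate plates and the primary screen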); settings: HEK293 mu-opioid receptor cells, Fluo-4 calcium flux, at 10 µM, compound added before EC20 DAMGO stimulus; active compounds read high
# [17] = nonspecific flux increase, KCNQ1-free cells – parental CHO cells, counter-screen for KCNQ1 potentiator project (AID 493006;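 active means duplicate-averaged activation above buffer control mean plus 5 SD of those controls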); settings: parental CHO-K1 cells, FluxOR thallium flux, at 10 µM; active compounds read high
# [18] = biological target: Potassium voltage-gated channel subfamily KQT member 1 (Homo sapiens) (UniProt P51787); test: enhancement of KCNQ1 channel thallium flux – FluxOR thallium flux, CHO cells, duplicates, confirmation (AID 493007;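 active means potentiation averaged over duplicate wells exceeding buffer-only control mean by more than 3 SD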;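 on outcome: cells depolarized by a potassium plus thallium sulfate stimulus after compound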;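 on potentiation: 0% = buffer-only wells and 100% = R-L3 activator control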); settings: KCNQ1 cell line, FluxOR thallium flux fluorescence, at 10 µM; active compounds read high, % of reference activator effect, buffer zero
# Chain of Potassium voltage-gated channel subfamily KQT member 1 (Homo sapiens) (P51787 whole entry, looked up): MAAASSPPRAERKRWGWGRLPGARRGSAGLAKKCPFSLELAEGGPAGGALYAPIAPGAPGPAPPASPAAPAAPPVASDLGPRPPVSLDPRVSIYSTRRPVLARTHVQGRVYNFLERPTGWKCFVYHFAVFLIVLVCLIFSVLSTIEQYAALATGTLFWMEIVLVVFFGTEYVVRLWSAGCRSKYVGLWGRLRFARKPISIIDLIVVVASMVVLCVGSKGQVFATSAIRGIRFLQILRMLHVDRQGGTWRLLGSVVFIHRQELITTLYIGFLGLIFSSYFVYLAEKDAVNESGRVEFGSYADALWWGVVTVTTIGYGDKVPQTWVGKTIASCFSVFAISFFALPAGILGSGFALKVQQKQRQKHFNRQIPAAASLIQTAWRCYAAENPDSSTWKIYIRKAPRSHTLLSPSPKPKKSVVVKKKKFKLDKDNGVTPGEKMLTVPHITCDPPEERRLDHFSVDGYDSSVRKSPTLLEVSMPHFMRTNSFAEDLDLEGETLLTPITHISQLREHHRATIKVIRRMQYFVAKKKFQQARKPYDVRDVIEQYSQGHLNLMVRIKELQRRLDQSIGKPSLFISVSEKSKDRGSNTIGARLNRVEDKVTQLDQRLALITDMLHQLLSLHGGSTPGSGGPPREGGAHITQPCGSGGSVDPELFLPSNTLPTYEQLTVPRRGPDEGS
# [19] = biological target: Potassium voltage-gated channel subfamily KQT member 2 (Rattus norvegicus) (UniProt O88943); test: KCNQ2 thallium flux enhancement – KCNQ2-CHO-K1 cells, selectivity assay for KCNQ1 potentiator project (AID 493009;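 active means mean duplicate potentiation above the buffer control mean plus 5 SD of buffer wells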;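 further: assay conditions were tuned for KCNQ1 rather than KCNQ2 modulators; signal is max minus min fluorescence divided by baseline after thallium stimulus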); settings: FluxOR thallium flux fluorescence, at 10 µM; active compounds read high, scaled: buffer 0, activator control 100
# Chain of Potassium voltage-gated channel subfamily KQT member 2 (Rattus norvegicus) (O88943 whole entry, looked up): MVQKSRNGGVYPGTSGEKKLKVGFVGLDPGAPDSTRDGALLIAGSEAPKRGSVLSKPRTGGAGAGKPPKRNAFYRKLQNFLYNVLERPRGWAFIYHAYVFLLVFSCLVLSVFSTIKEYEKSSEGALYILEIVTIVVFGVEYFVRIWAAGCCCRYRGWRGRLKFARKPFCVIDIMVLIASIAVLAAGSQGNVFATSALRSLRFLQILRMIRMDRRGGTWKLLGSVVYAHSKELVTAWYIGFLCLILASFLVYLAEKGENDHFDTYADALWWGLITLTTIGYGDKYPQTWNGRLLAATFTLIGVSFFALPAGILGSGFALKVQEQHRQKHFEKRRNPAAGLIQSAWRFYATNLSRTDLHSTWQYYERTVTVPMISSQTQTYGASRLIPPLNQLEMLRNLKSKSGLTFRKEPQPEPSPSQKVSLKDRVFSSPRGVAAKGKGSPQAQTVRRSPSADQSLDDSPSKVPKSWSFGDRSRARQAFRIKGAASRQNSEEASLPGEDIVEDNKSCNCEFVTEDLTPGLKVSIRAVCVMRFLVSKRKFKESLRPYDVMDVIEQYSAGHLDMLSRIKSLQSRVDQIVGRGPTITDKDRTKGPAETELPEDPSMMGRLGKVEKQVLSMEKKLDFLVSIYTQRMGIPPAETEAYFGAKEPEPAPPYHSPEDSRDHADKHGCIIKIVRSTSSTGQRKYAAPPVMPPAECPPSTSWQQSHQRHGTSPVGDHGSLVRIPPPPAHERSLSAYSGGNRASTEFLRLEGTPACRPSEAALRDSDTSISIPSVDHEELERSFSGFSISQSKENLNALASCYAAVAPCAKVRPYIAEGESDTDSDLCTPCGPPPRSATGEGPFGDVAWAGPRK
# [20] = biological target: Potassium voltage-gated channel subfamily KQT member 1 (Homo sapiens) (UniProt P51787); test: KCNQ1 activators by electrophysiology – IonWorks patch clamp, KCNQ1-CHO cells, orthogonal assay for KCNQ1 potentiator project, confirmation (AID 493184;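 active means current rise at least 3 SD above the untreated control mean in each of two repeat wells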); settings: automated patch clamp current, at 10 µM; active compounds read high
smiles,measurement,setting,value
CCC(C)NC(C(=O)Nc1ccc(Cl)c([N+](=O)[O-])c1)c1ccccc1 (centres undefined),outcome,[1],inactive
same,outcome,[2],inactive
same,outcome,[3],inactive
same,outcome,[4],inactive
same,inhibition,[5],73% (active)
same,outcome,[6],inactive
same,outcome,[7],inactive
same,outcome,[8],inactive
same,outcome,[9],inactive
same,outcome,[10],inactive
same,outcome,[11],inactive
same,outcome,[12],inactive
same,outcome,[13],inactive
same,outcome,[14],inactive
same,outcome,[15],inactive
same,outcome,[16],inactive
CCCc1nc2ccccc2n1Cc1ccccc1OC,outcome,[1],inactive
same,outcome,[2],inactive
same,outcome,[3],inactive
same,outcome,[4],inactive
same,inhibition,[5],88% (active)
same,outcome,[6],inactive
same,outcome,[7],inactive
same,outcome,[8],inactive
same,outcome,[9],inactive
same,outcome,[10],inactive
same,outcome,[11],inactive
same,outcome,[12],inactive
same,inhibition,[13],32.4% (active)
same,outcome,[14],inactive
same,outcome,[15],inactive
same,outcome,[16],inactive
O=C(Nc1ccccc1N1CCN(C(=O)c2ccc(Cl)cc2)CC1)c1cccc([N+](=O)[O-])c1,outcome,[1],inactive
same,outcome,[2],inactive
same,outcome,[3],inactive
same,outcome,[4],inactive
same,inhibition,[5],81% (active)
same,inhibition,[6],52% (active)
same,outcome,[7],inactive
same,outcome,[8],inactive
same,outcome,[9],inactive
same,outcome,[10],inactive
same,outcome,[11],inactive
same,outcome,[12],inactive
same,inhibition,[13],36.6% (active)
same,outcome,[14],inactive
same,outcome,[15],inactive
same,outcome,[16],inactive
Cc1nn(-c2ccccc2)c(Cl)c1CN(C(=O)CCl)c1ccc(Cl)cc1,outcome,[1],inactive
same,outcome,[2],inactive
same,outcome,[3],inactive
same,outcome,[4],inactive
same,inhibition,[5],93% (active)
same,inhibition,[6],69% (active)
same,outcome,[7],inactive
same,outcome,[8],inactive
same,outcome,[9],inactive
same,outcome,[10],inactive
same,outcome,[11],inactive
same,outcome,[12],inactive
same,inhibition,[13],2.77% (active)
same,outcome,[14],inactive
same,outcome,[15],inactive
same,outcome,[16],inactive
CCCn1c(=N)n(CC(=O)C(C)(C)C)c2ccccc21,outcome,[1],inactive
same,outcome,[2],inactive
same,outcome,[3],inactive
same,outcome,[4],inactive
same,inhibition,[5],92% (active)
same,outcome,[6],inactive
same,outcome,[7],inactive
same,outcome,[8],inactive
same,outcome,[9],inactive
same,outcome,[10],inactive
same,outcome,[11],inactive
same,outcome,[12],inactive
same,inhibition,[13],42.4% (active)
same,outcome,[14],inactive
same,outcome,[15],inactive
same,outcome,[16],inactive
COc1ccc(Br)cc1CNC(C)c1ccccc1 (centres undefined),outcome,[1],inactive
same,outcome,[2],inactive
same,outcome,[3],inactive
same,outcome,[4],inactive
same,inhibition,[5],55% (active)
same,outcome,[6],inactive
same,outcome,[7],inactive
same,outcome,[8],inactive
same,inhibition,[9],49.5% (active)
same,outcome,[10],inactive
same,outcome,[11],inactive
same,outcome,[12],inactive
same,inhibition,[13],23.6% (active)
same,outcome,[14],inactive
same,outcome,[15],inactive
same,outcome,[16],inactive
COc1cc(CNC2CCCC2)cc(Cl)c1OCc1ccc(F)cc1,outcome,[1],inactive
same,outcome,[2],inactive
same,outcome,[3],inactive
same,outcome,[4],inactive
same,inhibition,[5],82% (active)
same,outcome,[6],inactive
same,outcome,[7],inactive
same,outcome,[8],inactive
same,outcome,[9],inactive
same,outcome,[10],inactive
same,outcome,[11],inactive
same,outcome,[12],inactive
same,inhibition,[13],37.5% (active)
same,outcome,[14],inactive
same,outcome,[15],inactive
same,outcome,[16],inactive
Cc1ccc(/C=C2\SC(=S)N(C(Cc3ccccc3)C(=O)O)C2=O)cc1 (centres undefined),outcome,[1],inactive
same,outcome,[2],inactive
same,outcome,[3],inactive
same,outcome,[4],inactive
same,outcome,[5],inactive
same,outcome,[6],inactive
same,outcome,[7],inactive
same,outcome,[8],inactive
same,outcome,[9],inactive
same,outcome,[10],inactive
same,outcome,[11],inactive
same,outcome,[12],inactive
same,inhibition,[13],18.3% (active)
same,outcome,[14],inactive
same,outcome,[15],inactive
same,outcome,[16],inactive
CC(C1CC2CCC1C2)n1c(-c2cccs2)n[nH]c1=S (centres undefined),outcome,[1],inactive
same,outcome,[2],inactive
same,outcome,[3],inactive
same,outcome,[4],inactive
same,inhibition,[5],54% (active)
same,outcome,[6],inactive
same,outcome,[7],inactive
same,outcome,[8],inactive
same,outcome,[9],inactive
same,outcome,[10],inactive
same,outcome,[11],inactive
same,outcome,[12],inactive
same,inhibition,[13],34% (active)
same,outcome,[14],inactive
same,outcome,[15],inactive
same,outcome,[16],inactive
same,outcome,[17],inactive
same,potentiation,[18],48% (active)
same,potentiation,[19],148% (active)
same,outcome,[20],inactive
O=C(CCN1CCN(Cc2ccccc2)CC1)Nc1ccc(OCc2ccccc2)cc1,outcome,[1],inactive
same,outcome,[2],inactive
same,outcome,[3],inactive
same,potentiation,[4],12% (active)
same,outcome,[5],inactive
same,outcome,[6],inactive
same,outcome,[7],inactive
same,outcome,[9],inactive
same,outcome,[10],inactive
same,outcome,[11],inactive
same,outcome,[12],inactive
same,outcome,[13],inactive
same,potentiation,[14],25.1% (active)
same,outcome,[15],inactive
same,outcome,[16],inactive
CC1=NN(c2ccccc2)C(=O)/C1=C/c1c(O)n(-c2ccc(F)c(Cl)c2)[nH]c1=O,outcome,[1],inactive
same,outcome,[2],inactive
same,outcome,[3],inactive
same,outcome,[4],inactive
same,inhibition,[5],97% (active)
same,outcome,[6],inactive
same,outcome,[7],inactive
same,outcome,[8],inactive
same,outcome,[9],inactive
same,outcome,[10],inactive
same,outcome,[11],inactive
same,outcome,[12],inactive
same,inhibition,[13],17.1% (active)
same,outcome,[14],inactive
same,outcome,[15],inactive
same,outcome,[16],inactive
same,outcome,[17],inactive
same,outcome,[18],inactive
same,outcome,[19],inactive
same,outcome,[20],inactive
COc1ccc(N/C(C)=C2/C(=O)C(=O)N(CCO)C2c2ccc([N+](=O)[O-])cc2)cc1 (centres undefined),outcome,[1],inactive
same,outcome,[2],inactive
same,potentiation,[3],189% (active)
same,potentiation,[4],150% (active)
same,outcome,[5],inactive
same,outcome,[6],inactive
same,outcome,[7],inactive
same,outcome,[9],inactive
same,outcome,[10],inactive
same,outcome,[11],inactive
same,outcome,[12],inactive
same,outcome,[13],inactive
same,potentiation,[14],129% (active)
same,outcome,[15],inactive
same,outcome,[16],inactive
Cc1nc2c3cc(Cl)ccc3n(CCN3CCCCC3)c2s1,outcome,[1],inactive
same,outcome,[2],inactive
same,outcome,[3],inactive
same,outcome,[4],inactive
same,inhibition,[5],72% (active)
same,outcome,[6],inactive
same,outcome,[7],inactive
same,outcome,[8],inactive
same,inhibition,[9],39.5% (active)
same,outcome,[10],inactive
same,outcome,[11],inactive
same,outcome,[12],inactive
same,inhibition,[13],28.7% (active)
same,outcome,[14],inactive
same,outcome,[15],inactive
same,outcome,[16],inactive
same,outcome,[17],inactive
same,outcome,[18],inactive
same,outcome,[19],inactive
same,outcome,[20],inactive
CCOC(=O)c1c(NC(=O)/C=C/C(=O)O)sc(C)c1-c1ccc(C(C)(C)C)cc1,outcome,[1],inactive
same,outcome,[2],inactive
same,outcome,[3],inactive
same,outcome,[4],inactive
same,outcome,[5],inactive
same,outcome,[6],inactive
same,outcome,[7],inactive
same,outcome,[8],inactive
same,outcome,[9],inactive
same,outcome,[10],inactive
same,outcome,[11],inactive
same,outcome,[12],inactive
same,inhibition,[13],-6.26% (active)
same,outcome,[14],inactive
same,outcome,[15],inactive
same,outcome,[16],inactive
